Hits are enriched below; roughly 8% of the tested compounds scored in any of these assays.
PostGolgi ctrl = growth of the yeast control strain, post-Golgi counter-screen; inhibition, % at 10 µM; efflux-deficient yeast background strain, growth absorbance A615, 16 h; 5% of 98,000 active
PTK2B oligo ant = antagonists of human Pyk2 oligomerization | Q293 cells, Pyk2 FERM NanoBiT luminescence; hits give low values | z-score (the deposit names both 25 µM and 10 µM) | 0.83% of 99,000 active | AID 1347419;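 active means Z-score of -3 or lower, scaled per plate to the spread of control and sample wells; inactive means z-score above -3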;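 further: negative z-score means lost luminescence so less FERM oligomerization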
Cav3 T inh = inhibitors of human Cav3.2 T-type calcium channel | O95180 | Cav3.2-expressing cells, Fluo-4 calcium fluorescence FDSS; hits give low values | 4% of 100,000 active | B-score at 10 µM;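 active means single-dose well whose peak fluorescence ratio is a statistical outlier from its plate by either plate-standardised score or position-corrected B-score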
PostGolgi yeast = growth inhibition of a yeast mutant, post-Golgi transport screen; 0.9% of 98,000 active; inhibition, % at 10 µM; post-Golgi transport phenotypic cell assay;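 further: yeast cells grown in 1536-well plates; yeast grown about 18 h at 30C before absorbance read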
Active calls of the source: *; . = no result given. Unless noted, no stated cut-off is given here; in the data, active means inhibition above about 30%; inactive means the rest.

SMILES	PostGolgi ctrl	PTK2B oligo ant	Cav3 T inh	PostGolgi yeast
O=C(O)c1ccc(NC(=S)NC(NC(=O)c2ccco2)C(Cl)(Cl)Cl)cc1 (stereo not given)	-6	1.3	-4*	4
COc1ccc(Cn2c(/C=C/c3ccccc3)nc3ccccc32)cc1	43*	-1.6	-2.9	16
Cc1ccc(Cn2nnnc2CN2CCC(c3nc4ccc(Cl)cc4[nH]3)CC2)cc1	74*	-1.8	-5.7*	5
Cc1cc(OCc2nn[nH]n2)c2c(C)c(Cc3ccccc3)c(=O)oc2c1	32*	-0.04	0.84	-3
COC(=O)C(C)N(C(=O)c1cccc2ccccc12)c1c(C)cccc1C (stereo not given)	36*	-1.4	-7.1*	10
Cc1c(-c2cccs2)[n+](=O)c2c(n1[O-])CCCCC2	2	1.3	0.88	-1
O=C(N/N=C/c1c[nH]c2ccc(Br)cc12)c1ccn(Cc2ccc(Cl)cc2)n1	57*	-1.3	.	3
Cc1cc(C)n(CCn2nc(C)cc2C)n1	37*	0.9	0.41	-2
O=C(CSc1ncc(-c2ccc(F)cc2)[nH]1)N1CCCCC1	4	0.57	0.02	6
Cc1ccc(SCC2(O)CCN(S(=O)(=O)c3ccc(Cl)cc3)CC2)cc1	20	-2.2	-6.1*	3
CCc1ccc2[nH]c(=O)c(C(c3nnnn3CCOC)N3CCN(c4ccccc4)CC3)cc2c1 (stereo not given)	5	0.07	-1.8	7
Cc1nc(SCC(=O)Nc2ccccc2)c2oc3ccccc3c2n1	16	-0.98	-0.57	-11
CCNc1nc(NCC)nc(C(=O)NN)n1	.	-0.13	-0.62	.
CCOC(=O)COc1ncn(-c2ccccc2)n1	8	-0.07	2	-1
CC1CN(C2CCN(S(=O)(=O)c3ccc4ccccc4c3)CC2)CC(C)O1 (stereo not given)	38*	-0.14	0.37	83*
O=C(Cn1c(=O)oc2cc(S(=O)(=O)N3CCCC3)ccc21)N1CCc2ccccc2C1	-5	.	-5.7*	4
O=C(NC1CCCC1)C(c1c[nH]c2ccccc12)N(C(=O)Cn1nnc(-c2ccc(Cl)cc2)n1)c1ccccc1 (stereo not given)	8	-2.4	-4.6	16
CC(Sc1nnnn1-c1ccccc1)C(=O)Nc1ccc(Cl)cn1 (stereo not given)	-3	-2.4	-5.1*	1
CCOC(=O)c1oc2ccccc2c1NC(=O)c1ccccc1OC	70*	-1.1	-4.7*	15
CC(=O)N1CCN=C1SCc1ccc(Cl)cc1	35*	.	0.22	3
CCc1nc(N)c(C#N)c(-c2ccc(OC)c(OC)c2)c1C	17	0.9	-0.15	8
CCN(c1ccc2c(c1)OCO2)S(=O)(=O)c1cc(Br)cc2c1N(C(C)=O)CC2	9	-1.8	0.64	-4
CCOC(=O)Nc1cc(C)c(Cl)cc1OC	38*	-0.62	-0.21	-3
Cc1c(N=c2c(=O)c3ccccc3c2=O)c(=O)n(-c2ccccc2)n1C	3	.	-0.13	6
COC(=O)CNC(c1ccccc1)c1cc(C)ccc1NC(=O)CNC(=O)OCc1ccccc1 (stereo not given)	21	-1.1	-7.2*	1
SMILES	PostGolgi ctrl	PTK2B oligo ant	Cav3 T inh	PostGolgi yeast
O=C(c1ccc(Cl)cc1)c1cc(-c2ccccn2)c(N2CCOCC2)s1	49*	0.01	1.4	4
Cc1ccc(NC(=O)CCSc2nnnn2-c2ccc3c(c2)OCO3)cc1C	16	1.5	-5.1*	-1
Cc1cccc(CC(Cc2nc3ccccc3[nH]2)c2nc3ccccc3[nH]2)c1 (stereo not given)	26	-2.9	-7.1*	-8
COc1ccc(OCC(O)CNc2ccc(Br)cc2)cc1 (stereo not given)	18	-0.56	-4.2*	6
O=S1(=O)Nc2c(ccc3cccnc23)-c2ccccc21	72*	-0.95	1.6	85*
CCOC(=O)c1cccc2c1-c1ccccc1/C2=N/O	20	-2.4	-0.81	12
N#CC(c1ccc(Cl)cc1)c1ncc(C(F)(F)F)cc1Cl (stereo not given)	2	-1.1	-4.6*	14
CCOC(=O)C1=C(C)Nc2nc(=S)[nH]n2C1c1ccc(Cl)cc1 (stereo not given)	31*	-0.99	0.061	4
O=C(CSc1nc(N2CCCCC2)nc(N2CCCCC2)n1)N1CCc2ccccc21	7	.	.	-2
O=C(C1CCN(S(=O)(=O)c2cccc3nsnc23)CC1)N1CC=C(c2ccccc2)CC1	21	1.1	.	5
O=S(=O)(NCc1ccc(Cl)cc1)c1ccc(Cl)nc1	12	1.1	-0.77	-6
COC(=O)C(Cc1cnc[nH]1)NC(=O)C1CCC(=O)N1 (stereo not given)	4	0	-0.26	-1
Cc1nc(N(C)Cc2ccccc2)c2nnn(Cc3ccccc3)c2n1	17	-1.7	-1.9	-1
CCC(=O)Nn1cnc2c(c1=O)C1(CCCCC1)Cc1ccccc1-2	31*	-0.19	-1.2	3
O=C1N=C(N2CCCCC2)SC1=C1CCCC1	7	-0.51	0.96	23

Assay outcomes (PubChem BioAssay)
